The text below walks through data of article PMC5540273 (PLoS ONE, 2017).
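Also: KINOMEscan kinase panel screen.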

One test has as its system PFTAIRE2. Particulars: concentration: 1 μM, replicates: in singlicate; n = 1.
On to `O=C(Nc1cccc(-c2nn3ccccc3c2-c2ccnc(Nc3cccc(C(F)(F)F)c3)n2)c1)c1c(F)cccc1F` [GSK292658], for which the “%Inh” value is on record as 15%.
Still for that read-out and setting: as for `O=C(NC1CCN(c2ccnc(Nc3ccc(F)cc3)n2)C1)c1cc2ccccc2s1` (stereo not drawn) [GSK1379716], the figure is 25%; as for `COc1cc(Nc2nccc(-c3c(-c4cccc(NC(=O)c5c(F)cccc5F)c4)nn4ncccc34)n2)cc(OC)c1OC` [GSK327238], 4%.
Regarding `COc1cccc(-c2ccc3c(NC(=O)C4CC4)n[nH]c3n2)c1` [SB-710903], the “%Inh” value is 10%.
For the compound `Cn1cc(-c2ccc3c(c2)CCN3C(=O)Cc2cccc(Cl)c2)c2c(N)ncnc21` [GSK2606590], the “%Inh” value is given as 18%.

Another test relates to T1, PFTK1.
T1 construct: gene CDK14
As to conditions: concentration: 1 μM, replicates: in singlicate; n = 1.
For the compound `FC(F)(F)c1ccc(/C=C/c2cncnc2Nc2ccc3[nH]c(Cc4ccccc4)nc3c2)cc1` [GW709199], the “%Inh” value came out at 15%.
On the same count and under the same terms, as for `COc1ccc(Nc2nccc(NCCNC(=O)c3cc4ccccc4s3)n2)cc1` [GSK1379896], the figure is 18%; as for `Cl.Cl.NCC(NCc1ccc(-c2ccnc3[nH]ccc23)s1)c1ccccc1` (stereo not drawn) [GSK1321565], 1%.
On to `O=C(Nc1cccc(-c2nn3ncccc3c2-c2ccnc(Nc3ccccc3)n2)c1)c1c(F)cccc1F` [GSK198271], for which the “%Inh” value is 0%.
In the case of `Cn1cc(-c2ccc3c(c2)CCN3C(=O)Cc2cccc(F)c2)c2c(N)ncnc21` [GSK2603358], the “%Inh” value stood at 18%.
With `Nc1ncc(-c2cccnc2)c2scc(-c3ccc4c(c3)CCN4C(=O)Cc3ccccc3)c12` [GSK683281], the “%Inh” value was determined as 20%.
As to `COC(=O)Nc1nc2cc(Oc3ccc(NC(=O)Nc4cc(C(F)(F)F)ccc4F)cn3)ccc2[nH]1.Cl.Cl` [GW681170], the “%Inh” value was determined as 21%.
With `CCn1c(-c2nonc2N)nc2c(C#CC(C)(C)O)nc(OC[C@H](N)c3ccccc3)cc21` [GSK943949], the “%Inh” value stood at 0%.
Turning to `COc1ccc(Nc2nccc(N3CCC(NC(=O)Nc4cccc(OC)c4)C3)n2)cc1` (stereo not drawn) [GSK1379742], the “%Inh” value came to 2%.
Consider `O=C(Nc1cccc(Oc2ccc3nc(NC(=O)C4CC4)cn3n2)c1)c1ccccc1C(F)(F)F`, for which the “%Inh” value turned out to be 0%.
With `Fc1ccc(-c2ncn(C3CCNCC3)c2-c2ccnc(Oc3ccc(-c4ccccc4)cc3)n2)cc1` [SB-245391], the “%Inh” value stood at 9%.
With `CC(=O)Nc1nc2cnc(Nc3cc(NC(=O)c4cccc(C5(C#N)CC5)c4Cl)ccc3C)nc2s1`, the “%Inh” value came out at 0%.
In the case of `Clc1ccc(-c2nn3ncccc3c2-c2ccnc(Nc3ccc4c(c3)OCCO4)n2)cc1` [GW829116], the “%Inh” value worked out at 0%.
As for `O=C(Nc1ccccc1F)NC1CCN(c2ccnc(Nc3ccc(F)cc3)n2)CC1` [GSK1379800], the “%Inh” value came out at 15%.
For `c1ccc(-c2cnc3nccnn23)cc1` [AH20685], the “%Inh” value came to 0%.
For `COc1cc2c(cc1OCCN1CCNCC1)ncc1c3ccc(C#N)cc3[nH]c21`, the “%Inh” value is recorded as 9%.
On to `COc1cccc(C2=C(Nc3ccc(Cl)c(C(=O)O)c3)C(=O)NC2=O)c1` [SB-390769], for which the “%Inh” value is 26%.
Take `O=C(O)C(F)(F)F.O=C(O)C(F)(F)F.O=c1[nH]ccc2nc(N[C@@H]3CCCNC3)nc(Nc3ccc(S(=O)(=O)N4CCOCC4)cc3)c12` [GSK2177277]: the “%Inh” value came out at 65%.
Still for that read-out and setting: the value for `COc1cccc(NC(=O)NC2CCN(c3ccnc(Nc4cc(OC)c(OC)c(OC)c4)n3)C2)c1` (stereo not drawn) [GSK1379763] was 5%; that for `O=c1[nH]cc(-c2ccc(N3CCOCC3)cc2)c2sc(-c3cn[nH]c3)cc12` [GSK2276055] was 42%; that for `Nc1ncc(-c2ccc3nccc(-c4ccncc4)c3c2)cc1S(=O)(=O)N1CCOCC1` [GSK1627798] was 31%.
Regarding `Cl.c1ccc(-c2ccc3c(Nc4ccc5[nH]ncc5c4)ccnc3c2)nc1` [GW440137], the “%Inh” value came out at 19%.
For `Cc1ccc(C)c(NC(=O)NC2CCN(c3ccnc(Nc4ccc(F)cc4)n3)C2)c1` (stereo not drawn) [GSK1379720], the “%Inh” value came to 0%.
`Cl.Cl.NCC(NC(=O)c1cc(-c2ccccc2)c(-c2ccnc3[nH]ccc23)s1)c1ccccc1` (stereo not drawn) [GSK1321561]: the “%Inh” value worked out at 17%.
Same read-out and setting: the value for `Cc1occc1-c1ncc(OC[C@@H](N)Cc2c[nH]c3ccccc23)cc1-c1ccc2[nH]nc(C)c2c1.O=C(O)C(F)(F)F` [GSK682037] was 14%.
`CN(c1ccc(NC(=O)Nc2cc(C(F)(F)F)ccc2F)cc1)c1ccnc(Nc2ccc(S(N)(=O)=O)cc2)n1` [GW809893]: the “%Inh” value worked out at 97%.
On to `CC(C)c1nc(-c2cccc(NS(=O)(=O)c3c(F)cccc3F)c2F)c(-c2ccnc(Nc3ccc(N4CCOCC4)nc3)n2)s1` [GSK2008607], for which the “%Inh” value is on record as 98.7%.
Regarding `Cc1cccc(Nc2nc(N[C@H]3CCNC3)ncc2C(N)=O)c1.Cl` [GSK2197149], the “%Inh” value amounted to 15%.
As for `COc1cccc(C(=O)Nc2cccc(Oc3ccc4nc(NC(=O)C5CC5)cn4n3)c2)c1`, the “%Inh” value is 4%.
As for `Cl.c1ccc(-c2ccc3c(Nc4ccc5[nH]ccc5c4)ccnc3c2)nc1` [GW440138], the “%Inh” value is reported as 14%.
Take `CC(=O)N1CCN(c2ccc(Nc3nccc(-c4sc(C(C)C)nc4-c4cccc(NS(=O)(=O)c5cccc(Cl)c5)c4)n3)cn2)CC1` [GSK1660437]: the “%Inh” value was 57%.
Same read-out and setting: as for `CCn1c(-c2nonc2N)nc2c(C#CC(C)(C)O)ncc(OCCCCN)c21.O=C(O)C(F)(F)F.O=C(O)C(F)(F)F` [GSK507274], the figure is 32%; as for `O=C(Nc1cccc(-c2nn3ccccc3c2-c2ccnc(Nc3cccc(C(F)(F)F)c3)n2)c1)c1c(F)cccc1F` [GSK292658], 8%; as for `O=C(NC1CCN(c2ccnc(Nc3ccc(F)cc3)n2)C1)c1cc2ccccc2s1` (stereo not drawn) [GSK1379716], 13%.
For the compound `COc1cc(Nc2nccc(-c3c(-c4cccc(NC(=O)c5c(F)cccc5F)c4)nn4ncccc34)n2)cc(OC)c1OC` [GSK327238], the “%Inh” value stood at 5%.
Regarding `COc1cccc(-c2ccc3c(NC(=O)C4CC4)n[nH]c3n2)c1` [SB-710903], the “%Inh” value is given as 25%.
For `Cn1cc(-c2ccc3c(c2)CCN3C(=O)Cc2cccc(Cl)c2)c2c(N)ncnc21` [GSK2606590], the “%Inh” value amounted to 32%.
